Data published in PubChem BioAssay (EPA / NIEHS).
Results filed as inconclusive are left out. Calls of active or inactive are those of the source. How the source made its calls, unless noted: active means hit-call score of the fitted dose curve at least 0.9, where 1 is the maximum; inconclusive means response in the unintended direction; inactive means score below 0.9.

Legend:
[1] = BSK_4H_Eotaxin3: BioMAP Diversity Plus: 4H Assay for Eotaxin 3 Biomarker Activity (AID 2283000; active means hit-call score of the fitted dose curve at least 0.9, where 1 is the maximum; inactive means score below 0.9;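 further: CCL26 protein level quantified by ELISA in parallel with SRB cytotoxicity check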); settings: primary human endothelial cells (HUVEC); actives raise or lower the signal
How it was run: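 Eotaxin-3 (CCL26) levels were measured by ELISA in HUVEC primary cultures 24 h post-dosing. Gain or loss of signal was fitted in both directions, with DMSO serving as baseline and negative control.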

[2] = molecular target: human Peroxisome Proliferator-activated Receptor alpha (PPARa), PPARA (gene 5465) (UniProt Q07869); assay: ATG_PPARa_TRANS: Attagene TRANS-FACTORIAL HepG2 Assay for human Peroxisome Proliferator-activated Receptor alpha (PPARa) (AID 2283001)
How it was run: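 Reporter transcripts from GAL4-UAS units in transfected HepG2 were quantified 24 h after dosing. Detection used reverse transcription, PCR, fluorescent primer extension and capillary electrophoresis, with DMSO as baseline.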

[3] = read-out: Intercellular Adhesion Molecule 1 (ICAM1), ICAM1 (gene 3383); assay: BSK_3C_ICAM1: BioMAP Diversity Plus: 3C Assay for Intercellular Adhesion Molecule 1 (ICAM1) Biomarker Activity (AID 2283003; active means hit-call score of the fitted dose curve at least 0.9, where 1 is the maximum; inactive means score below 0.9); settings: primary human endothelial cells (HUVEC); actives raise or lower the signal
How it was run: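 Human vascular endothelial primary cells, 3C conditions, 24 h treatment. ICAM-1 by ELISA.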

[4] = BSK_3C_Proliferation: Cell Proliferation Assessment in the BioMAP Diversity Plus: 3C Assay (AID 2283006; active means hit-call score of the fitted dose curve at least 0.9, where 1 is the maximum; inactive means score below 0.9); settings: primary human endothelial cells (HUVEC)
How it was run: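 Proliferation of human vascular endothelial primary cells after 48 h dosing, quantified as SRB-stained protein at 560 nm relative to DMSO.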

[5] = molecular target: Peroxisome proliferator-activated receptor gamma (Homo sapiens) (UniProt P37231); assay: ATG_PPARg_TRANS: Attagene TRANS-FACTORIAL HepG2 Assay for human Peroxisome Proliferator-activated Receptor-gamma (PPARg) (AID 2283007)
How it was run: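 Multiplexed reporter transcription units in HepG2, 24 h dosing, reporter transcripts quantified by fluorescent RT-PCR and capillary electrophoresis. Increase over DMSO scored.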

[6] = read-out: E-selectin (Homo sapiens) (UniProt P16581); assay: BSK_3C_Eselectin: BioMAP Diversity Plus: 3C Assay for Eselectin Biomarker Activity (AID 2283015; active means hit-call score of the fitted dose curve at least 0.9, where 1 is the maximum; inactive means score below 0.9;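 further: cell surface E-selectin protein quantified by ELISA 24 h after dosing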); settings: primary human endothelial cells (HUVEC); actives raise or lower the signal
How it was run: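 Primary human umbilical vein endothelial cells (3C system), read 24 h after compound addition; E-selectin measured by ELISA. Bidirectional curve fitting against DMSO baseline; cytotoxicity by parallel SRB total-protein staining.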

[7] = read-out: Interleukin-1 alpha (IL1a), IL1A (gene 3552); assay: BSK_BE3C_IL1a: BioMAP Diversity Plus: BE3C Assay for Interleukin-1 alpha (IL1a) Biomarker Activity (AID 2283016; active means hit-call score of the fitted dose curve at least 0.9, where 1 is the maximum; inactive means score below 0.9); settings: primary human bronchial epithelial cells; actives raise or lower the signal
How it was run: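 Cultures of primary human bronchial epithelial cells receive test chemical. After 24 h, IL-1a is quantified by ELISA, while parallel wells are fixed in TCA and SRB-stained for total protein. Changes in either direction are fitted relative to DMSO.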

[8] = read-out: Monocyte Chemoattractant Protein-1 (MCP1), CCL2 (gene 6347); assay: BSK_3C_MCP1: BioMAP Diversity Plus: 3C Assay for Monocyte Chemoattractant Protein-1 (MCP1) Biomarker Activity (AID 2283017; active means hit-call score of the fitted dose curve at least 0.9, where 1 is the maximum; inactive means score below 0.9); settings: primary human endothelial cells (HUVEC); actives raise or lower the signal
How it was run: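 Human umbilical vein endothelial cells (3C system) exposed to chemicals for 24 h; MCP-1 quantified by ELISA against the DMSO baseline with bidirectional fitting, and parallel SRB staining used to assess cytotoxicity.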

[9] = read-out: Monocyte Chemoattractant Protein-1 (MCP1), CCL2 (gene 6347); assay: BSK_4H_MCP1: BioMAP Diversity Plus: 4H Assay for Monocyte Chemoattractant Protein-1 (MCP1) Biomarker Activity (AID 2283018; active means hit-call score of the fitted dose curve at least 0.9, where 1 is the maximum; inactive means score below 0.9); settings: primary human endothelial cells (HUVEC); actives raise or lower the signal
How it was run: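 Readout: MCP-1 ELISA on compound-treated HUVEC, sampled 24 h post-dosing. Baseline and negative control DMSO; bidirectional fit. Overt toxicity checked alongside by sulforhodamine B protein staining at time of biomarker measurement.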

[10] = read-out: Human Leukocyte Antigen - DR isotype (HLADR), HLA-DRA (gene 3122); assay: BSK_3C_HLADR: BioMAP Diversity Plus: 3C Assay for Human Leukocyte Antigen - DR isotype (HLADR) Biomarker Activity (AID 2283019; active means hit-call score of the fitted dose curve at least 0.9, where 1 is the maximum; inactive means score below 0.9;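 further: ELISA of cell-surface HLA-DR on HUVEC 24 h after dosing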); settings: primary human endothelial cells (HUVEC); actives raise or lower the signal
How it was run: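 HUVEC monoculture, HLA-DR measured by ELISA 24 h after chemical dosing. Fitted bidirectionally against DMSO baseline; parallel SRB staining assessed cytotoxicity, with 3C proliferation read by SRB at 48 h.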

[11] = molecular target: human Peroxisome Proliferator-activated Receptor delta (PPARd), PPARD (gene 5467) (UniProt Q03181); assay: ATG_PPARd_TRANS: Attagene TRANS-FACTORIAL HepG2 Assay for human Peroxisome Proliferator-activated Receptor delta (PPARd) (AID 2283002)
How it was run: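 Read-out is induced reporter mRNA, quantified by RT-PCR with fluorescent labelling and capillary electrophoresis after 24 h dosing. Cells are HepG2 transiently carrying multiple GAL4-UAS reporter units driven by exogenous NR-GAL4 chimeras; DMSO serves as baseline.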

[12] = molecular target: human Retinoic Acid Receptor beta (RARb), RARB (gene 5915) (UniProt P10826); assay: ATG_RARb_TRANS: Attagene TRANS-FACTORIAL HepG2 Assay for human Retinoic Acid Receptor beta (AID 2283004)
How it was run: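 HepG2 cells were transiently transfected with GAL4-UAS reporter units that report activity of exogenous chimeric NR-Gal4 proteins, then exposed to compound for 24 h. Reporter mRNA was quantified by RT-PCR with capillary electrophoresis fluorescence, as gain of signal over DMSO.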

[13] = molecular target: Retinoic acid receptor alpha (Homo sapiens) (UniProt P10276); assay: ATG_RARa_TRANS: Attagene TRANS-FACTORIAL HepG2 Assay for human Retinoic Acid Receptor alpha (RARa) (AID 2283005);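 on AC50: potency for increased reporter signal meaning RARa activation over DMSO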
How it was run: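 Reporter transcripts, measured by RT-PCR with fluorescent labeling and capillary electrophoresis after 24 h dosing, reflect activity of an exogenous human RARa–GAL4 fusion in transiently transfected HepG2. Fitted for increase relative to DMSO.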

[14] = molecular target: human Retinoic Acid Receptor gamma (RARg), RARG (gene 5916) (UniProt P13631); assay: ATG_RARg_TRANS: Attagene TRANS-FACTORIAL HepG2 Assay for human Retinoic Acid Receptor gamma (RARg) (AID 2283009)
How it was run: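 HepG2, RARg-GAL4 TRANS system, 24 h exposure; reporter mRNA by RT-PCR + CE fluorescence; increase over DMSO.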

[15] = molecular target: human RAR-related Orphan Receptor gamma (RORg), RORC (gene 6097) (UniProt P51449); assay: ATG_RORg_TRANS: Attagene TRANS-FACTORIAL HepG2 Assay for human RAR-related Orphan Receptor gamma (RORg) (AID 2283011)
How it was run: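 HepG2 cells transiently transfected with GAL4-UAS reporter units and chimeric RORg-Gal4 construct; after 24 h chemical exposure, reporter mRNA measured by RT-PCR with fluorescent capillary electrophoresis, gain of signal fitted against DMSO.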

[16] = molecular target: Retinoic acid receptor RXR-alpha (Homo sapiens) (UniProt P19793); assay: ATG_RXRa_TRANS: Attagene TRANS-FACTORIAL HepG2 Assay for human Retinoid X Receptor alpha (RXRa) (AID 2283012)
How it was run: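 Cells (HepG2) carried transiently transfected GAL4-responsive reporter units. Following a 24 h chemical incubation, reporter mRNA induction was read via RT-PCR fragment analysis; DMSO served as negative control and baseline.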

[17] = molecular target: human Retinoid X Receptor beta (RXRb), RXRB (gene 6257) (UniProt P28702); assay: ATG_RXRb_TRANS: Attagene TRANS-FACTORIAL HepG2 Assay for human Retinoid X Receptor beta (RXRb) (AID 2283013)
How it was run: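 Multiplexed TRANS reporter assay in HepG2; 24 h dosing; reporter mRNA by RT-PCR/CE fluorescence; gain-of-signal relative to DMSO.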

[18] = molecular target: Nuclear receptor subfamily 1 group I member 2 (Homo sapiens) (UniProt O75469); assay: ATG_PXR_TRANS: Attagene TRANS-FACTORIAL HepG2 Assay for human Pregnane X Receptor (PXR) (AID 2283008)
How it was run: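 Fluorescence intensity of FAM-labelled, HpaI-digested reporter amplicons, separated by capillary electrophoresis, quantifies induction. HepG2 cells with PXR-Gal4 trans-reporter system were exposed 24 h; DMSO defines baseline.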

[19] = molecular target: human RAR-related Orphan Receptor beta (RORb), RORB (gene 6096) (UniProt Q92753); assay: ATG_RORb_TRANS: Attagene TRANS-FACTORIAL HepG2 Assay for human RAR-related Orphan Receptor beta (RORb) (AID 2283010)
How it was run: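 In this TRANS-format test, human HepG2 cells express chimeric NR-Gal4 fusion proteins driving GAL4-UAS reporters. After 24 h dosing, reporter transcripts are measured by fluorescent RT-PCR/capillary electrophoresis, with DMSO as negative control.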

[20] = molecular target: human Thyroid Receptor alpha (THRa1), THRA (gene 7067) (UniProt P10827); assay: ATG_THRa1_TRANS: Attagene TRANS-FACTORIAL HepG2 Assay for human Thyroid Receptor alpha (THRa1) (AID 2283014)
How it was run: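 HepG2 cells transiently transfected with chimeric NR-Gal4 and GAL4-UAS reporter units, dosed 24 h. Reporter mRNA quantified by RT-PCR, fluorescent labeling, HpaI digestion and capillary electrophoresis; gain-of-signal fit versus DMSO.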

Chain of human RAR-related Orphan Receptor gamma (RORg), RORC (gene 6097) (P51449 whole entry, looked up, the tested form may be a part): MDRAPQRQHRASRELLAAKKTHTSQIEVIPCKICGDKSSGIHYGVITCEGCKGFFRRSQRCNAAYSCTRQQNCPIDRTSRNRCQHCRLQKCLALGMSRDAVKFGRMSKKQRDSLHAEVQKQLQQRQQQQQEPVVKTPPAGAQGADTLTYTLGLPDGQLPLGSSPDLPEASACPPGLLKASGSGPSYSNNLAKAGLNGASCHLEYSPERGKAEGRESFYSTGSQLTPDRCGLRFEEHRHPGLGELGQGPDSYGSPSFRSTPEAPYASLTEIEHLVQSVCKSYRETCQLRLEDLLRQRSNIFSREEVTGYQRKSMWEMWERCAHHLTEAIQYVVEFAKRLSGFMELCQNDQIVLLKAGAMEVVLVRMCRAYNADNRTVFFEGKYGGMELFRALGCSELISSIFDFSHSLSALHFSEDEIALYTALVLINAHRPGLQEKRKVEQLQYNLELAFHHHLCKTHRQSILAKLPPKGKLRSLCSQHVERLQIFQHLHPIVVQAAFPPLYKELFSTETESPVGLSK
Chain of human Peroxisome Proliferator-activated Receptor delta (PPARd), PPARD (gene 5467) (Q03181 whole entry, looked up, the tested form may be a part): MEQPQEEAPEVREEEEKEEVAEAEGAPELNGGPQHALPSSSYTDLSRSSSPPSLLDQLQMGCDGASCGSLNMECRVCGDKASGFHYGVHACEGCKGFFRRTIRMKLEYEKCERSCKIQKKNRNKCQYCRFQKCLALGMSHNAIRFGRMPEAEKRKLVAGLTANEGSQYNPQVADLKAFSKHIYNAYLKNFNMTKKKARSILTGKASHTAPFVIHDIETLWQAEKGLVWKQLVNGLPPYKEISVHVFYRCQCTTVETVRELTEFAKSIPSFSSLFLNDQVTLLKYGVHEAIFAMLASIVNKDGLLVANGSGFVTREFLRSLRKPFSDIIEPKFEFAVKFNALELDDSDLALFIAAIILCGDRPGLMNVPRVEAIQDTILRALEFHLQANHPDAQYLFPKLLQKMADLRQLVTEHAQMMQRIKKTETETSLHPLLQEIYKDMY
Chain of human Retinoid X Receptor beta (RXRb), RXRB (gene 6257) (P28702 whole entry, looked up): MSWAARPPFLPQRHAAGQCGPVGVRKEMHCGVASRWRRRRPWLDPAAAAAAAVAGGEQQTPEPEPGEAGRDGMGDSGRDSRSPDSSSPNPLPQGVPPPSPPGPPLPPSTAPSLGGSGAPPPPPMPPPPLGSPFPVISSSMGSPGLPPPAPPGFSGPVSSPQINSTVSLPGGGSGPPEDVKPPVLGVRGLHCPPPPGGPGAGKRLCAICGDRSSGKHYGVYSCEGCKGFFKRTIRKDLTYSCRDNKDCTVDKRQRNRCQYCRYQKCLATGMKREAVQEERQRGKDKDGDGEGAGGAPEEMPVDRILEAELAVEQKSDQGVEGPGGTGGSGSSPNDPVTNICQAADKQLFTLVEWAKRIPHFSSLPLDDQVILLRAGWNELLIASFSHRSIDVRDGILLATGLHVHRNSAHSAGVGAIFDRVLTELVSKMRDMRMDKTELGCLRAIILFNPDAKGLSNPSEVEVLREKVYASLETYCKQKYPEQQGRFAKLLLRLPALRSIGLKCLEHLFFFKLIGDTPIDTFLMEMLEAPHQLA
Chain of Retinoic acid receptor alpha (Homo sapiens) (P10276 whole entry, looked up, the tested form may be a part): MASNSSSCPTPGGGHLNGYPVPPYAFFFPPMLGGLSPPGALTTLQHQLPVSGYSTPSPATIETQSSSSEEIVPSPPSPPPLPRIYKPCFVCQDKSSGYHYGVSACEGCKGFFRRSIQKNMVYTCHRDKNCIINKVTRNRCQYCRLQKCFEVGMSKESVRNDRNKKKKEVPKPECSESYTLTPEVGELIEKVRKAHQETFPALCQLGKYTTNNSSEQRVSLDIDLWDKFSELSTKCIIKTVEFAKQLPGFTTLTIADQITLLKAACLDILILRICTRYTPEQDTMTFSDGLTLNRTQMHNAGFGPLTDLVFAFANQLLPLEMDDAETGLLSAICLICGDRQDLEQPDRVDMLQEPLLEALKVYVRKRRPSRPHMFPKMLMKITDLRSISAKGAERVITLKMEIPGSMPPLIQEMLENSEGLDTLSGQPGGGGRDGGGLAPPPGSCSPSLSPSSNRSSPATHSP
Chain of human Peroxisome Proliferator-activated Receptor alpha (PPARa), PPARA (gene 5465) (Q07869 whole entry, looked up, the tested form may be a part): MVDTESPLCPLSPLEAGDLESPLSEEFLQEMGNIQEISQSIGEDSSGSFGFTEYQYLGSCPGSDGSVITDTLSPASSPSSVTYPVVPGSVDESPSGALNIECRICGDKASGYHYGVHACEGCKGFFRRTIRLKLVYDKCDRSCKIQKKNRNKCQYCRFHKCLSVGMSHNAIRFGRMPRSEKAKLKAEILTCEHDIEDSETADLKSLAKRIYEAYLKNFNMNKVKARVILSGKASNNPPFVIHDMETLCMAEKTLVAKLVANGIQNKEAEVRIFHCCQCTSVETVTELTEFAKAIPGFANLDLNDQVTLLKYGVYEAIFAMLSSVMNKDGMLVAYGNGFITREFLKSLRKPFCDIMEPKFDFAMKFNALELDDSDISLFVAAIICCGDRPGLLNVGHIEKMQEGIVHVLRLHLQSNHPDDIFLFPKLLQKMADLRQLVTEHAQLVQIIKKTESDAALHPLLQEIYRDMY
Chain of Peroxisome proliferator-activated receptor gamma (Homo sapiens) (P37231 whole entry, looked up): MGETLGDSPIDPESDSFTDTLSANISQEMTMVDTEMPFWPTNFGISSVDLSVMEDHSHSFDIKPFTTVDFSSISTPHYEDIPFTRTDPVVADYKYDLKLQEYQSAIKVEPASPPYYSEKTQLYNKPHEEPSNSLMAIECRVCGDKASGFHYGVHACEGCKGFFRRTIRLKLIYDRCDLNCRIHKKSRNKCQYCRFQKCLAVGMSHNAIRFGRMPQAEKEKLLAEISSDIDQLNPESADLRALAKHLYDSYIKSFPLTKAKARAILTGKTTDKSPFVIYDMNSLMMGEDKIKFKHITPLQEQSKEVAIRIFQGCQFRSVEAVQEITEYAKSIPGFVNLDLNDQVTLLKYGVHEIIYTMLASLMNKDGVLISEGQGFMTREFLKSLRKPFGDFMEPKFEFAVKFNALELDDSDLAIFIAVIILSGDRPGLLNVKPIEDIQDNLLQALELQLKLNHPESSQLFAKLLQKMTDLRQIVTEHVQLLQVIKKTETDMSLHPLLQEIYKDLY
Chain of Nuclear receptor subfamily 1 group I member 2 (Homo sapiens) (O75469 whole entry, looked up, the tested form may be a part): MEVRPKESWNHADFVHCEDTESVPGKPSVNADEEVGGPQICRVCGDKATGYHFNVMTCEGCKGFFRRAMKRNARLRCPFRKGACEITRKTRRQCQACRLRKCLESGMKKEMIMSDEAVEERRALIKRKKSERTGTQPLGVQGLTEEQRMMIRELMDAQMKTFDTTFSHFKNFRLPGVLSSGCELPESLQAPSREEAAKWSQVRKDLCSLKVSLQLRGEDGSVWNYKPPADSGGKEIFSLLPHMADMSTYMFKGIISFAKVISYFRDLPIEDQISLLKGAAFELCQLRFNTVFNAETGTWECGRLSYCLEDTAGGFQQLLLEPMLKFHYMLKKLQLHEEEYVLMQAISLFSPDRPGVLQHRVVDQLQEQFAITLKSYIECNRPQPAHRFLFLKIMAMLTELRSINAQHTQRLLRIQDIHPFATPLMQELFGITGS
Chain of E-selectin (Homo sapiens) (P16581 whole entry, looked up): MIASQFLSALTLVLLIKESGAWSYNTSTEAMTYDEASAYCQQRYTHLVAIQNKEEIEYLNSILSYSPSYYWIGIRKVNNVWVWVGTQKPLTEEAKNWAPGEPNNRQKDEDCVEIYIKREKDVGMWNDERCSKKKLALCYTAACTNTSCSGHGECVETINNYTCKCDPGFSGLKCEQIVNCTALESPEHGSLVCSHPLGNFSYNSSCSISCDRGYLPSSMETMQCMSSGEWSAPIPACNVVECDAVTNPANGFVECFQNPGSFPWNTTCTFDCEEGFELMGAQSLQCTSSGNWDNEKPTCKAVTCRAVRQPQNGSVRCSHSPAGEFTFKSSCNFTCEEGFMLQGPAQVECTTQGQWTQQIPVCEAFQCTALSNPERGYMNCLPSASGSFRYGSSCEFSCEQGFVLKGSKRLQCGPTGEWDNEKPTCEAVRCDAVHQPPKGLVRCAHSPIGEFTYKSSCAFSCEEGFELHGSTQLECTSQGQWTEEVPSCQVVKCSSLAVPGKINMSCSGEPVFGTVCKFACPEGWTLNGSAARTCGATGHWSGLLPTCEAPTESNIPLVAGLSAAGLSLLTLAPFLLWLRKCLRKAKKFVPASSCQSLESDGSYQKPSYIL
Chain of human Retinoic Acid Receptor gamma (RARg), RARG (gene 5916) (P13631 whole entry, looked up, the tested form may be a part): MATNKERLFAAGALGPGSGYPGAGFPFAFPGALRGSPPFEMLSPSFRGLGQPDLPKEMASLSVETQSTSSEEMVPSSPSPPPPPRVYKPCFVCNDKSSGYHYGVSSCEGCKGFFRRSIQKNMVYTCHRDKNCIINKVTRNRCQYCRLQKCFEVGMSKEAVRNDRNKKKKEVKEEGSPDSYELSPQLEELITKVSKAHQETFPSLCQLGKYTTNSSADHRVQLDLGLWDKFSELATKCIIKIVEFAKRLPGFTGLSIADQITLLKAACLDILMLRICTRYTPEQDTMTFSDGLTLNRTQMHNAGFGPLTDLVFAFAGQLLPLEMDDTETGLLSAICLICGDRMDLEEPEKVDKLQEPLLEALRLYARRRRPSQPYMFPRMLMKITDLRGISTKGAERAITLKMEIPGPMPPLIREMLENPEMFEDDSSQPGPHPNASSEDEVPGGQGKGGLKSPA
Chain of human RAR-related Orphan Receptor beta (RORb), RORB (gene 6096) (Q92753 whole entry, looked up, the tested form may be a part): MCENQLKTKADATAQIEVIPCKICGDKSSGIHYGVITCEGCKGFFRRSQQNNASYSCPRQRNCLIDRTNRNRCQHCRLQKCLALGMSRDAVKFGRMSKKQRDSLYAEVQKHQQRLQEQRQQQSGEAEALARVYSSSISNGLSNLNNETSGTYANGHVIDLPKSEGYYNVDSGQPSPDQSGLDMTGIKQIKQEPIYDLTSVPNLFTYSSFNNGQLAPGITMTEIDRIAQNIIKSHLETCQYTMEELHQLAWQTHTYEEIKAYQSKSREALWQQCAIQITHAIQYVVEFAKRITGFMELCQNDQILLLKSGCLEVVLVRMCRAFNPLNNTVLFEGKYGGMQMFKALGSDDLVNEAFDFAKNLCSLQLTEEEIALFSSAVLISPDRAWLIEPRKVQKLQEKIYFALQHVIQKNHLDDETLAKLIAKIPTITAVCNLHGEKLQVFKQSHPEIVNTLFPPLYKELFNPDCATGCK

Compound: OC(O)C(F)(F)C(F)(F)F
- outcome [1]: inactive
- outcome [2]: inactive
- outcome [3]: inactive
- outcome [4]: inactive
- outcome [5]: inactive
- outcome [6]: inactive
- outcome [7]: inactive
- outcome [8]: inactive
- outcome [9]: inactive
- outcome [10]: inactive

Compound: Nc1cccnc1N
- outcome [2]: inactive
- outcome [11]: inactive
- outcome [12]: inactive
- AC50 [13]: 70.8 µM (active)
- outcome [5]: inactive
- outcome [14]: inactive
- outcome [15]: inactive
- outcome [16]: inactive
- outcome [17]: inactive

Compound: C=C(C)CCCC
- outcome [2]: inactive
- outcome [11]: inactive
- outcome [12]: inactive
- outcome [13]: inactive
- outcome [18]: inactive
- outcome [14]: inactive
- outcome [15]: inactive
- outcome [16]: inactive

Compound: O=C(O)CCC(F)(F)C(F)(F)C(F)(F)F
- outcome [1]: inactive
- outcome [2]: inactive
- outcome [3]: inactive
- outcome [4]: inactive
- outcome [19]: inactive
- outcome [16]: inactive
- outcome [17]: inactive
- outcome [6]: inactive
- outcome [7]: inactive
- outcome [8]: inactive
- outcome [9]: inactive
- outcome [10]: inactive

Compound: O=C(O)C(F)(F)C(F)(F)C(F)(F)C(=O)O
- outcome [1]: inactive
- outcome [2]: inactive
- outcome [3]: inactive
- outcome [4]: inactive
- outcome [14]: inactive
- outcome [15]: inactive
- outcome [6]: inactive
- outcome [7]: inactive
- outcome [9]: inactive
- outcome [10]: inactive

Compound: N#Cc1ccccc1O
- outcome [2]: inactive
- outcome [11]: inactive
- outcome [13]: inactive
- outcome [18]: inactive
- outcome [14]: inactive
- outcome [19]: inactive
- outcome [15]: inactive

Compound: C#CC(O)CCC (stereo not given)
- outcome [2]: inactive
- outcome [12]: inactive
- outcome [18]: inactive
- outcome [19]: inactive
- outcome [17]: inactive

Compound: CCCCCCCCn1sc(Cl)c(Cl)c1=O
- outcome [2]: inactive
- outcome [11]: inactive
- AC50 [5]: 11.1 µM (active)
- outcome [18]: inactive
- outcome [15]: inactive
- outcome [16]: inactive

Compound: CSc1ccc(Cl)cc1
- outcome [2]: inactive
- outcome [11]: inactive
- outcome [18]: inactive
- outcome [19]: inactive
- outcome [15]: inactive

Compound: Oc1ccc2c(c1)CCC2
- outcome [2]: inactive
- outcome [11]: inactive
- outcome [12]: inactive
- outcome [13]: inactive
- outcome [18]: inactive
- outcome [14]: inactive
- outcome [16]: inactive
- outcome [17]: inactive

Compound: O=C(Cl)c1ccc(Cl)cc1Cl
- outcome [2]: inactive
- outcome [11]: inactive
- outcome [13]: inactive
- outcome [5]: inactive
- outcome [14]: inactive
- outcome [15]: inactive
- outcome [20]: inactive

Compound: CCCCOC(=O)C(C)O (stereo not given)
- outcome [2]: inactive
- outcome [11]: inactive
- outcome [12]: inactive
- outcome [5]: inactive
- outcome [14]: inactive
- outcome [16]: inactive

Compound: O=C1c2ccccc2C(=O)c2c(Cl)cccc21
- outcome [2]: inactive
- outcome [11]: inactive
- outcome [13]: inactive
- AC50 [18]: 2.73 µM (active)
- outcome [14]: inactive
- outcome [16]: inactive
- outcome [20]: inactive
